Results taken from PubChem BioAssay AID624330 (Southern Research Specialized Biocontainment Screening …, 2012).
In all, about 340,000 compounds went through this assay and about 2,100 (0.62%) were called active.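 How the source made its calls: active means first-screen hits whose inhibition reached a set limit at any dose in the follow-up dose series; inconclusive means inhibition above the set first-screen limit but never retested; inactive means the rest.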 The list is a sample of the results. Measured potencies and affinities stand elsewhere.

biological target: Rac GTPase-activating protein 1 (Homo sapiens) (UniProt Q9H0H5); assay: MgcRacGAP GTPase-activating activity inhibitors, confirmation, biochemical, ADP Hunter fluorescence, primary and confirmatory (AID 624330); conditions: MgcRacGAP-stimulated Rac1 GTP hydrolysis, at 30 µM, stronger effect = higher value, GST-tagged Rac1 F28L mutant substrate;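 further: fluorescence reports GDP produced by GAP-driven GTP hydrolysis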
Sequence (Q9H0H5 whole entry, looked up): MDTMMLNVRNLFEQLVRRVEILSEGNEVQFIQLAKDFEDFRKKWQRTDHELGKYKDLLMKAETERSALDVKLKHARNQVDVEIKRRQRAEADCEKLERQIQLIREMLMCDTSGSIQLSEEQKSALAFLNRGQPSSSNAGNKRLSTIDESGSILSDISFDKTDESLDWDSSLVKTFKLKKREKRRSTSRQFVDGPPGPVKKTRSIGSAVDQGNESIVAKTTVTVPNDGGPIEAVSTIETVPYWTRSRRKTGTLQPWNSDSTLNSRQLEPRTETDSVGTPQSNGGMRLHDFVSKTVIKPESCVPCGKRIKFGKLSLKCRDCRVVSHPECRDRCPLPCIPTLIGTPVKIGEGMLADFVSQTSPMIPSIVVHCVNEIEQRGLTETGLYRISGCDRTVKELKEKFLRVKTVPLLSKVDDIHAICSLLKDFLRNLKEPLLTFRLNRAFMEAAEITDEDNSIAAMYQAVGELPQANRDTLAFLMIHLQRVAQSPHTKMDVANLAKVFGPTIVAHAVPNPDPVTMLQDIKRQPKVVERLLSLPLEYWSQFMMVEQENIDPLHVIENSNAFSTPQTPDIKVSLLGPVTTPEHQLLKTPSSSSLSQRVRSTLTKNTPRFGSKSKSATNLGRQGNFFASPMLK

| SMILES | inhibition |
| --- | --- |
| CN(Cc1ccccc1)c1ncc(C=O)s1 | 11.2% (inactive) |
| CCCCC(=O)Nc1ccccc1CC | 7.96% (inactive) |
| C=CCN1C(=O)CS/C1=N\N=C\c1cccc([N+](=O)[O-])c1 | 5.94% (inactive) |
| CCCCNS(=O)(=O)c1ccc2nc(SCC(=O)Nc3ccccc3Cl)[nH]c2c1 | 9.77% (inactive) |
| CCOc1ccc(NC(=S)N2CCN(C/C=C/c3ccccc3)CC2)cc1 | 6.87% (inactive) |
| Cn1c(=O)n(C)c2cc(NC(=O)CSc3ccccc3)ccc21 | 6.1% (inactive) |
| COc1ccc(CN2CCN(C(=O)c3ccccc3F)CC2)c(OC)c1OC | -1.41% (inactive) |
| CSc1ccc(CN2CCC(Cc3ccccc3)CC2)cc1 | 15% (inactive) |
| Clc1ccc(OCCCCCN2CCOCC2)cc1 | -5.93% (inactive) |
| CSc1ccc(CN2CCC(N3CCC(C(=O)NC4CC4)CC3)CC2)cc1 | -3.51% (inactive) |
| CCOC(=O)Cc1csc(NC(=O)c2c(C)noc2C)n1 | 7.91% (inactive) |
| CCC1=C2CC[C@H]3C(=O)N(C)C(=O)[C@H]3[C@H]2[C@@]2(Cc3ccccc3)C(=NCCOC)OC(=O)N2C1=O | 10.6% (inactive) |
| C/C(=N\NC(=O)c1nnn(-c2nonc2N)c1CN1CCCCCC1)c1ccc(Br)cc1 | -3.03% (inactive) |
| CC(Oc1ccc(F)cc1)C(=O)N(Cc1ccccc1)c1c(N)n(Cc2ccccc2)c(=O)[nH]c1=O (stereo unspecified) | 3.15% (inactive) |
| CCOC(=O)Nc1ccc(C(N)=O)cc1 | 10% (inactive) |
| CCOC(=O)Nc1ccc(Oc2ccccc2)cc1 | 1.24% (inactive) |
| Cc1ccccc1NC(=O)COc1coc(CN2CCN(Cc3ccccc3)CC2)cc1=O | 3.8% (inactive) |
| N#Cc1ccc(-c2ccccc2)nc1Sc1ccc(F)cc1 | 3.11% (inactive) |
| Cc1c(/C=N\NC(=O)C2(C)CC2(Cl)Cl)cnn1C (stereo unspecified) | 2.13% (inactive) |
| CCOc1cc(/C=C2/C(=O)N(c3ccccc3)N=C2C)ccc1OC(=O)c1cccs1 | 15.2% (inactive) |
| CC(=O)Oc1ccc(/C=C2/C(=O)N(c3ccccc3)N=C2C)cc1 | 25% (inactive) |
| COc1ccc(C(=O)c2coc3ccc(O)c(CN4CCCC4)c23)cc1 | 8.22% (inactive) |
| CN1C2CCC1/C(=C\c1ccccc1F)C(=O)/C2=C/c1ccccc1F | 7.33% (inactive) |
| CN1C2CCC1/C(=C\c1ccccc1)C(=O)/C2=C\c1ccccc1 | 12.8% (inactive) |
| Cc1ccc(S(=O)(=O)N2CCCCC2)cc1NC(=O)c1c(-c2ccccc2)noc1C | 0.74% (inactive) |
| O=C(COC(=O)C1CCCCC1)Nc1ccc(S(=O)(=O)N2CCOCC2)cc1 | -2.69% (inactive) |
